In the supplement of paper PMC6089552:
Among all 3,200 compounds or so, about 300 (9.4%) showed activity. What follows is part of a selection rich in actives, with near analogues and random picks from the rest.

Test system: A673/TR/shEF
Test: cell viability (LOESS-normalised, relative to median of negative controls) (log2 ratio); higher = more viable cells (less compound effect), active = hit call of the paper (over 3 MAD below the median)
Conditions: treatment time: 72 h
Method in brief: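 Viability of A673/TR/shEF Ewing sarcoma cells was determined by CellTiter-Glo luminescence. The cells, at 1,500 per well in 384-well plates, were grown with or without doxycycline from 24 h before compound addition to switch on EWS-FLI1 shRNA knockdown, then exposed for three days to library compounds at two or more concentrations or to DMSO controls. Signals were LOESS-corrected plate by plate, normalised to the negative-control median and log2-transformed.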

[1] = 0.103 µM, library screen: screen3, EWS-FLI1 expression: high (no doxycycline)
[2] = 0.103 µM, library screen: screen3, EWS-FLI1 expression: low (doxycycline-induced shRNA knockdown)
[3] = 0.308 µM, library screen: screen3, EWS-FLI1 expression: high (no doxycycline)
[4] = 0.308 µM, library screen: screen3, EWS-FLI1 expression: low (doxycycline-induced shRNA knockdown)
[5] = 0.926 µM, library screen: screen3, EWS-FLI1 expression: high (no doxycycline)
[6] = 0.926 µM, library screen: screen3, EWS-FLI1 expression: low (doxycycline-induced shRNA knockdown)
[7] = 2.8 µM, library screen: screen3, EWS-FLI1 expression: high (no doxycycline)
[8] = 2.8 µM, library screen: screen3, EWS-FLI1 expression: low (doxycycline-induced shRNA knockdown)
[9] = 8.3 µM, library screen: screen3, EWS-FLI1 expression: high (no doxycycline)
[10] = 8.3 µM, library screen: screen3, EWS-FLI1 expression: low (doxycycline-induced shRNA knockdown)
[11] = 25 µM, library screen: screen3, EWS-FLI1 expression: high (no doxycycline)
[12] = 25 µM, library screen: screen3, EWS-FLI1 expression: low (doxycycline-induced shRNA knockdown)
[13] = 0.25 µM, library screen: screen2, EWS-FLI1 expression: high (no doxycycline)
[14] = 0.25 µM, library screen: screen2, EWS-FLI1 expression: low (doxycycline-induced shRNA knockdown)
[15] = 2.5 µM, library screen: screen2, EWS-FLI1 expression: high (no doxycycline)
[16] = 2.5 µM, library screen: screen2, EWS-FLI1 expression: low (doxycycline-induced shRNA knockdown)
[17] = 0.25 µM, library screen: screen1, EWS-FLI1 expression: high (no doxycycline)
[18] = 0.25 µM, library screen: screen1, EWS-FLI1 expression: low (doxycycline-induced shRNA knockdown)
[19] = 2.5 µM, library screen: screen1, EWS-FLI1 expression: high (no doxycycline)
[20] = 2.5 µM, library screen: screen1, EWS-FLI1 expression: low (doxycycline-induced shRNA knockdown)

Measured: cell viability (log2)

Nc1nc(Cl)nc2c1ncn2[C@H]1C[C@H](O)[C@@H](CO)O1
inactive: [1] 0.0389 | [2] -0.0254 | [3] 0.0133 | [4] 0.0217 | [5] 0.0147 | [6] 0.0591 | [7] -0.0664 | [8] 0.0972 | [10] -0.0455
active: [9] -0.402 | [11] -1.32 | [12] -0.402

OC[C@H]1O[C@@H](n2cnc3c(NC4CCCC4)nc(Cl)nc32)[C@H](O)[C@@H]1O
inactive: [13] 0.143 | [14] 0.038 | [15] 0.169 | [16] 0.0636

Nc1nc(Cl)nc2c1ncn2[C@@H]1O[C@H](COP(=O)(O)OP(=O)(O)OP(=O)(O)O)[C@H](O)C1O (stereo partly specified)
inactive: [13] 0.146 | [14] 0.0571 | [15] 0.0213 | [16] 0.0355

Nc1nc(Cl)nc2c1ncn2[C@@H]1O[C@H](CO)[C@@H](O)[C@H]1O
inactive: [13] 0.323 | [14] 0.0766 | [15] 0.0971 | [16] -0.0176

Nc1ncnc2c1ncn2[C@H]1C[C@H](O)[C@@H](CO)O1
inactive: [17] 0.0888 | [18] 0.137 | [19] 0.0495 | [20] 0.162

Nc1nc(Cl)nc2c1ncn2[C@@H]1O[C@H](CO)[C@@H](O)[C@@H]1F
active: [7] -0.287 | [9] -1.27 | [11] -3.63 | [12] -0.69
inactive: [1] 0.0438 | [2] 0.0567 | [3] 0.104 | [4] 0.0694 | [5] -0.027 | [6] 0.0481 | [8] 0.0753 | [10] -0.0627

CC1(NCC(O)COc2cccc3[nH]ccc23)CCC(C(C)(C)NC(=O)CBr)CC1 (stereo unspecified)
inactive: [13] 0.126 | [14] 0.0547 | [15] 0.106 | [16] 0.0182

CCOc1c(Br)cc(C=C(C#N)c2nn(-c3ccccc3)c(N)c2C#N)cc1OC
inactive: [17] 0.0856 | [18] 0.124 | [19] 0.0719 | [20] 0.193

CCOC(=O)c1c[nH]c2c(C)cccc2c1=O
inactive: [17] 0.111 | [18] 0.0771 | [19] 0.1 | [20] -0.0609

CC[C@H]1OC(=O)[C@H](C)[C@@H](O[C@H]2C[C@@](C)(OC)[C@@H](O)[C@H](C)O2)[C@H](C)[C@@H](O[C@@H]2O[C@H](C)C[C@H](N(C)C)[C@H]2O)[C@](C)(O)C[C@@H](C)[C@@H]2N[C@@H](COCCOC)OC([C@H]2C)[C@]1(C)O
inactive: [17] 0.163 | [18] 0.065 | [19] 0.143 | [20] 0.0253

COc1cc(O)c2c(=O)c(-c3ccc(O)cc3)coc2c1
inactive: [17] -0.0342 | [18] 0.0164 | [19] 0.131 | [20] 0.0327

O=C1CCCCC/C=C\CCCCCCCCO1
inactive: [17] -0.00728 | [18] 0.0186 | [19] 0.143 | [20] 0.0924

CCCCCCCCCCCCCCCCCC(=O)NCC(COP(=O)([O-])OCC[N+](C)(C)C)OC (stereo unspecified)
inactive: [13] 0.255 | [14] 0.0758 | [15] 0.173 | [16] 0.0504

Cc1cc(Nc2cc(CN3CCOCC3)c3nc(C)c(Cc4ccc(Cl)cc4F)n3n2)n[nH]1
active: [7] -0.183 | [9] -0.442 | [10] -0.142 | [11] -1.04 | [12] -0.863
inactive: [1] 0.0112 | [2] 0.0393 | [3] -0.00623 | [4] -0.00356 | [5] -0.0578 | [6] 0.0432 | [8] -0.0123

COc1c2ccoc2c(OC)c2oc(=O)ccc12
inactive: [17] 0.157 | [18] -0.0309 | [19] 0.197 | [20] 0.0899

CC1Cc2ccccc2N1C(=S)Nc1ccc2nccnc2c1 (stereo unspecified)
inactive: [17] 0.139 | [18] 0.113 | [19] 0.133 | [20] 0.0139

CCC(C)(C)C(=O)O[C@H]1C[C@@H](C)C=C2C=C[C@H](C)[C@H](CC[C@@H]3C[C@@H](O)CC(=O)O3)[C@H]21
active: [11] -1.27 | [12] -1.32
inactive: [1] 0.14 | [2] 0.05 | [17] 0.0551 | [18] -0.0746 | [3] 0.153 | [4] 0.105 | [5] 0.0408 | [6] 0.0447 | [19] 0.0209 | [20] -0.321 | [7] 0.107 | [8] -0.0366 | [9] -0.0829 | [10] -0.13

CC[C@H](C)C(=O)O[C@H]1C[C@@H](C)C=C2C=C[C@H](C)[C@H](CC[C@@H]3C[C@@H](O)CC(=O)O3)[C@H]21
inactive: [17] 0.0174 | [18] -0.0358 | [19] 0.109 | [20] 0.0431

CC[C@H](C)C(=O)O[C@H]1CCC=C2C=C[C@H](C)[C@H](CC[C@@H]3C[C@@H](O)CC(=O)O3)[C@H]21
inactive: [17] 0.147 | [18] 0.00215 | [13] 0.167 | [14] 0.108 | [19] 0.0603 | [20] -0.0998 | [15] 0.145 | [16] 0.0674

COCCn1c2c([n+](Cc3cnccn3)c1C)C(=O)c1ccccc1C2=O
active: [1] -3.94 | [2] -2.36 | [3] -3.88 | [4] -4.02 | [5] -3.96 | [6] -4.06 | [7] -4.31 | [8] -4.17 | [9] -4.31 | [10] -4.28 | [11] -4.31 | [12] -4.3

CC(=O)OCC(=O)[C@@]1(O)CC[C@H]2[C@@H]3CC[C@@H]4C[C@H](O)CC[C@]4(C)[C@H]3C(=O)C[C@@]21C
inactive: [17] 0.128 | [18] 0.0697 | [19] 0.109 | [20] -0.0114

COc1ccc(-c2cc(=O)c3ccccc3o2)cc1OC
inactive: [17] -0.0122 | [18] 0.00789 | [19] 0.068 | [20] 0.128

C=C[C@@H](C1=CC(=O)C(OC)=C(OC)C1=O)c1ccccc1
active: [17] -0.165
inactive: [18] 0.026 | [19] -0.00361 | [20] 0.0945

C=CC(C1=CC(=O)C(OC)=CC1=O)c1ccc(OC)cc1 (stereo unspecified)
inactive: [17] 0.133 | [18] 0.135 | [19] 0.157 | [20] 0.265

C=CC(C1=CC(=O)C(OC)=CC1=O)c1ccccc1 (stereo unspecified)
inactive: [17] 0.0774 | [18] 0.000535 | [19] 0.158 | [20] 0.101

COc1ccc(C2C3=C(CC(C)(C)CC3=O)OC3=C2C(=O)CC(C)(C)C3)cc1[N+](=O)[O-]
inactive: [17] 0.06 | [18] 0.0112 | [19] 0.134 | [20] -0.00188

CC1=C(O)C(=O)C(C(C)C)CC1 (stereo unspecified)
inactive: [17] 0.0674 | [18] 0.0473 | [19] 0.0636 | [20] 0.0767

COc1ccc(C2CC(=O)c3c(OC)cc(O)cc3O2)cc1 (stereo unspecified)
inactive: [17] 0.0309 | [18] -0.00204 | [19] -0.0215 | [20] 0.0561

CC1=C2[C@H]3OC(=O)[C@@H](C)[C@@H]3[C@@H](O)C[C@@]2(C)C=CC1=O
inactive: [17] 0.026 | [18] 0.0292 | [19] 0.113 | [20] 0.0749

CC(C)[C@@H](C)C=C[C@@H](C)[C@H]1CC[C@H]2C3=CCC4CC(=O)CC[C@]4(C)[C@H]3CC[C@]12C (stereo partly specified)
inactive: [17] 0.0656 | [18] 0.0592 | [19] 0.126 | [20] 0.0808

C[C@@H]1C/C=C/C=C/C=C/C=C/[C@H](OC2O[C@H](C)[C@@H](O)[C@H](N)[C@@H]2O)C[C@@H]2O[C@](O)(C[C@@H](O)C[C@H]3O[C@@H]3/C=C/C(=O)O1)C[C@H](O)[C@H]2C(=O)O (stereo partly specified)
inactive: [1] 0.0488 | [2] 0.0464 | [3] 0.0456 | [4] 0.0497 | [5] 0.0317 | [6] 0.0938 | [7] 0.0554 | [8] 0.0621 | [9] 0.0808 | [10] 0.0825 | [11] 0.128 | [12] 0.0916

CCCCCCCCCCCCCCCC(=O)C1=C(O)[C@@H](CO)OC1=O
active: [19] -0.362 | 25 µM, library screen: screen1, EWS-FLI1 expression: high (no doxycycline) -0.293
inactive: 0.025 µM, library screen: screen1, EWS-FLI1 expression: high (no doxycycline) 0.213 | 0.025 µM, library screen: screen1, EWS-FLI1 expression: low (doxycycline-induced shRNA knockdown) 0.0909 | [17] 0.235 | [18] 0.112 | [20] 0.0271 | 25 µM, library screen: screen1, EWS-FLI1 expression: low (doxycycline-induced shRNA knockdown) -0.135

CCCCCCCCCCCCCCCC(=O)NCCO
inactive: [13] 0.109 | [14] 0.0709 | [15] 0.0624 | [16] 0.0396

N#C/C(=C\c1cccc(Cl)c1)c1nc2ccccc2[nH]1
inactive: [17] 0.153 | [18] 0.256 | [19] 0.247 | [20] 0.148

CC(COc1ccccc1)NC(C)C(O)c1ccc(O)cc1 (stereo unspecified)
inactive: [17] 0.163 | [18] 0.0434 | [19] 0.178 | [20] 0.141

O=C(OCc1ccccc1)c1ccccc1
inactive: [17] 0.0522 | [18] 0.0983 | [19] 0.0811 | [20] 0.112

Oc1ccc(OCc2ccccc2)cc1
active: [7] -0.186 | [11] -0.212
inactive: [1] 0.123 | [2] -0.0268 | [3] 0.0306 | [4] 0.0601 | [5] 0.0336 | [6] -0.0221 | [8] 0.0872 | [9] -0.00746 | [10] 0.0842 | [12] 0.0776
